B1: GBRAPL2_54_7386 (protein)
chain: MKKVNITIDFVAEGDPETLAKVEEVAEKEIEKMEEELKEKYGAETERSVEREDGVLTVTVDVTVPEEAVDDVIDLALETAERISKETGVKVSVVIGAEEL
B2: GBRAPL2_53_7359 (protein)
chain: MIEIDIAHPDKAVVKEAADKIFDVVEENGVEVEVTVTDENGTVTKLTGSVEEIREKVTAMAAKQPVLITIKLPDSAKETAEKIEDIALEKGATVSREELE
B3: GBRAPL2_54_7380 (protein)
chain: MKKVLITGEFIVEGDEESLEKVKKVAEEKSKELSEELKKKYGAESTISFEEEDGVLYITIDIITDEEAVDDVIDKLEELKKEIEKETGLKVSLVIGIEYL
B4: GBRAPL2_54_7376 (protein)
chain: MKKVEIEIDYIVEGDPAELARVEAVLKKELAEMEKTLKSKFNAKTTVSSEVEDGVLTTTVTVITDESHVDEVIDLALETAERVSAETGVKVSVVIGIKEL
B5: GBRAPL2_53_7364 (protein)
chain: MYLVEVEHPDKEKLLKAAEEIAKIAKKHNLKITVIFVKEDGTVERYTANAEEALKIAKEWIEKGDVILEVKLPDSLEEVKEEIIDAAAKNGAVVSVEELE
B6: GBRAPL2_54_7372 (protein)
chain: MTIVEIEATFIAEGSDEELERIEEVALRELKKLAERLKKEFGAESEISSEREDGVLSVTVKITTEKENVDEVLDLLEETRERISRETGRPVSLVIGIKEL
B7: GBRAPL2_54_7378 (protein)
chain: MKIVEVEVDYIAQGNDEELEKVEKVAKEELAKLTEELAKKYGAKTTTSVEREDGVLSVTLTVIVKESDLDAVIDLALETAKRIEEKTGVKVSVVIGTKEL
B8: GBRAPL2_53_7365 (protein)
chain: MTLVEVEHVDPEKMRAAAKKIAEVAKKHGLKIKVVFVDDEANVTEVTANAEEALKIAEEWIEKGHVILEVELPDDLEEVKEEIIDIAAEEGAVVSVEELE
B9: GBRAPL2_54_7383 (protein)
chain: AKKIEIEIDYIVEGDKESLEKVKKVFTELSKKMAEELKEKYGAETKIEFEEENGVLTGTITVITDESHVDEVIDRALELKKEIEKKTGLKVNVVIGIKEL
B10: GBRAPL2_54_7387 (protein)
chain: MKIIEIEIDYIAEGDDETLDKVEKVALEEIEKLKKELKEKYGAETEIEVEREDGVLSVTVTVITKEENVDEVIDLAEETAKEISEKTGIKVSVVIGLKEL
B11: GBRAPL2_54_7371 (protein)
chain: ETTVEIEATFLAEGTPEELARVRAVALEELEELKKELKEKFGAESEISAEEEDGVLSVTVTITTKKENLDEVLDLLEATRDRIAARTGLPVALVIGIKEL
B12: GBRAPL2_53_7362 (protein)
chain: MWLVEVEHPDKEKLLKAAKEIFKIAKENGLKVTVKFVKEDGTVEEKTLNAEEALKYVEEKVKEGDVILEIELPDSLEEAKEKIIDAAAKHGAVVSVEELE
B13: GBRAPL2_53_7366 (protein)
chain: MTEVEIEHPDKEKMLKAAKKVFELVKERNLKVTVIYVDENANVTRVTANAEEALKIAEEWIEKGDVILEVILPDSEEELKEKIIDIAAENGAVVSVEELE
B14: GBRAPL2_54_7369 (protein)
chain: MKIVEVTFVAEREFFLANRERIRAAALATYAELRKRLPDKVGELLSEEYSETPDYGSLSLDIEVDESALDEVIDAFEATRDALSAELGHPVHVVIGIGDK
B15: GBRAPL2_54_7373 (protein)
chain: MTKVLIEATFIAEGTPEELAEVRKVALEELEKLKKELKEKFGAESKISSEEEDGVLSVTVEITTEKENLDEVLDLLEETRERIAERTGRPVSLVIGIKEL
B16: GBRAPL2_53_7363 (protein)
chain: MYEVEVEHPDKEKLLRAAEKIAEIAEKHGLKITVTFVKEDATVEVHTADAKEALKIAKENIEKGDVILTVRLPDSLEEVREELIDAAAEEGAVVSVTELP
B17: GBRAPL2_54_7379 (protein)
chain: MKIVEVEITYLATGNEEELKKVEEVAKKKVEEFKKELEEKYGAKTTTSVEIEDGVLSYTVTVITKEENLDEVIDKALEMAKEIEKETGVKVSVVIGTKEL
B18: GBRAPL2_54_7385 (protein)
chain: MTKVLVEIDFLVEGDEEELAEVEKVLLEEIEKMKKELKEKYGAEVTVEVEREDGRLLVTVTVLTPKEAVDDVIDLAEKMRDEVEAKTGVKVHVVIGIEEL
B19: GBRAPL2_54_7375 (protein)
chain: MKKVEIEIDYIVEGNEEELKKVREVLKKELEKMKKELEEKFNATVEVSEEYENGVLTVTVKVIVDEEHVDEVIDLALETAERVSKETGVKVNVVIGIKEL
B20: GBRAPL2_54_7382 (protein)
chain: AKKVRITIEFIVEGNEEELEKVKKVAKELSEELAKELKEKYGATSSISFEEENGVLTITIDVITDESAVDDVIDRALELKEEIEKKTGLKVSVVIGIEYL
B21: GBRAPL2_53_7357 (protein)
chain: MLRLSIAHPDPAVVAEALRRIFEILREAGVEAEVVVTLEDGTVVRLTGDLDEIEARVTELAAKQPVLVDIYMPDSAEETVEEMEDAALDAGATVSVERVP
B22: GBRAPL2_54_7370 (protein)
chain: ETIIEIEATFIAEGSEEELEEVEKVALEKLAELSEKLKKEFGAESEISSERENGVLSVTVKITTKKEDLDKVLDLLEETRDEISKETGKKVSLVIGIKEL
B23: GBRAPL2_53_7361 (protein)
chain: MIEIDIAHPDPAVVKKAAEKIFDVAEENGVEVEVEVTTEDGTVTRLTGSIEEIREKVTAMAAKQPVLITIYLPDEAEETAEEIEDIALEEGATVSREVLP
B24: GBRAPL2_54_7389 (protein)
chain: MKMIEIVIDYIAEGDDEELDKVEEVLLELLEEFKKELKEKYGATVEVSVEREDGVLTVTVTVIVKEEDVDDVIDLADKVAKEVEAKTGVKVSLVIGIKEL
B25: GBRAPL2_54_7381 (protein)
chain: AKKVEIVADFIVEGTPEELAKVEKVATELSKKLAEELAAKYGATSTLSFEREDGVLLLTVTIVTDESAVDDVLDRLEELRDEIEKRTGVKVNLVIGIKEL
B26: GBRAPL2_54_7374 (protein)
chain: MKKVEITIDYVVEGNEEELEKVEKVLKKELEELKKKLESEFNAKTKISVERENGVLTIEVDVITDEKDVDKVIDLALETAKKVSEKTGVKVSVVIGIKEL
B27: GBRAPL2_54_7368 (protein)
chain: MIEVEITVVMKRENFLKHKELIKKILLEKVEELKKEHPDLIEKILEIEEEEYPDVGLLSIKILAKPEAEDLIRDLAEEIQKELEKKTGEKVHVVVAFGEL
B28: GBRAPL2_53_7367 (protein)
chain: MTLVEVEHPDKEKLLKAAEKIAEIAKKLGVNITVIFVKSDGSVERFTANAEEALKIAREKIKEGDVIIEVELEDSQEEALEEIIDAAAEAGAVVSVEKLP
B29: GBRAPL2_54_7388 (protein)
chain: MKKIRITVDFIAEGNDEELAKVEKVLLEELEKFKKELKEKFNAKTEISVERENGVLTITVDVITEEKDVDEVIDLADEVAKEVEKKTGVKVSVVIGIEEL
B30: GBRAPL2_54_7377 (protein)
chain: MKKVEITIDYIVEGDEEELKRVREVLEKELEKMEKELKEKFNAKTEVSVEVEDGVLTVTVDVIVDEKDVDKVIDLALKTAEEVSKKTGVKVNVVIGIKEL
B31: GBRAPL2_53_7358 (protein)
chain: MLVVEIAHPDPAVVKEAAKKILAVIKEDGVEAKVTVTTENGEVKVLTGDIDKIEAEVTALAAKQPVLISIELPDSAEETVEKMEDIALEAGATVSVYREP
B32: GBRAPL2_53_7360 (protein)
chain: MIVIDIAHPDKEVVKKAAEKIFDIVKEAGVEVEVTVTTEDGKVEKLTGSVDDIKAKVTELAAKQPVLIEITLPDSAKETAEKIVDVALEEGATVSVEELE

Biological target: GABARAPL2, P60520
Assay: median log2 fold change of GCK-ALFA target abundance (FLAG IP / Myc IP barcode read proportion) (log2 ratio); each designed protein is fused to an ALFA-tag nanobody in HEK293 cells to bring the named protein to FLAG-tagged glucokinase (GCK); Myc marks an untargeted standard; higher = target protein stabilised (more abundant)
Details: target protein: 3xFLAG-MCP-GCK-ALFA reporter; HEK293 landing pad (RPLP)
How it was run: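 HEK293 landing-pad cells received a recombined binder library fused to the ALFA nanobody and were induced with 2 μg mL^−1 doxycycline, then transfected with a plasmid encoding a FLAG-tagged target and a Myc-tagged standard. Lysates were collected after 48 h for anti-FLAG and anti-Myc immunoprecipitation, and the circular RNA barcodes were reverse transcribed, amplified and sequenced. Target abundance for each binder is the median log2 ratio of FLAG to Myc barcode read proportions. Barcodes had to reach a proportion of at least 10^−7 in both replicates, each binder needed at least 3 barcodes per replicate, a pseudocount of 10^−6 was applied, and the two replicates were pooled.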

Sequence of GABARAPL2, P60520 (P60520 whole entry, the tested form may be a part): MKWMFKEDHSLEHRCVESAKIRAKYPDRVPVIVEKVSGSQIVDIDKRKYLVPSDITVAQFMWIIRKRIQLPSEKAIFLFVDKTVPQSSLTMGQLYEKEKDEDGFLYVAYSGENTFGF

Binder	median log2 fold change
B1	-0.458
B2	0.276
B3	0.0537
B4	-0.212
B5	0.221
B6	0.186
B7	-0.111
B8	0.0119
B9	-0.128
B10	-0.429
B11	-0.0591
B12	0.16
B13	-0.0323
B14	-0.231
B15	0.0324
B16	0.174

Binder	median log2 fold change
B17	-0.192
B18	0.154
B19	-0.389
B20	0.121
B21	0.126
B22	-0.0409
B23	0.219
B24	-0.265
B25	-0.18
B26	-0.179
B27	-0.39
B28	0.299
B29	-0.363
B30	-0.193
B31	0.217
B32	0.111

Source: the supplement of paper PMC12632987
